Records with an inconclusive call do not appear. The source made the active and inactive calls. How the source made its calls, unless noted: active means hit-call score of the fitted dose curve at least 0.9, where 1 is the maximum; inactive means score below 0.9.
Columns and labels:
[1] = ACEA_ER_80hr: ACEA Biosciences xCELLigence Real-Time Cell Analysis on Estrogen Receptor Agonism for Proliferation (AID 2282667; active means hit-call score of the fitted dose curve at least 0.9, where 1 is the maximum); settings: T47D proliferation, impedance (xCELLigence), 80 h
Method in brief: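 T47D human breast cells were seeded on electrode plates, monitored overnight, then exposed continuously to compounds in eight-point 1:4 dilutions from 100 uM (max 0.5% DMSO). Impedance-based growth was read at 80 h, fitted upward relative to DMSO.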

[2] = APR_HepG2_CellCycleArrest_24hr: Apredica 24-hour HepG2 Assay for Cell Cycle Arrest (AID 2282905); settings: imaging, actives raise or lower the signal;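 further: cell cycle arrest scored as ratio of 2N to 4N nuclear DNA content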
Method in brief: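 Compounds at 0.39–200 uM (0.5% DMSO) for 24 h, then fixed and Hoechst 33342 stained. Cell-cycle analysis of nuclear DNA content by high-content imaging, fitted bidirectionally versus DMSO.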

[3] = APR_HepG2_NuclearSize_24hr: Apredica 24-hour HepG2 Assay for Nuclear Size (AID 2282907); settings: high-content imaging, actives raise or lower the signal
Method in brief: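 HepG2 cells exposed 24 h to compounds at 0.39–200 uM (0.5% DMSO), fixed, Hoechst 33342 stained and imaged at 20x; nuclear diameter measured by automated image analysis, fitted bidirectionally against DMSO controls.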

[4] = APR_HepG2_CellLoss_24hr: Apredica 24-hour HepG2 Assay for Cell Loss (AID 2282908); settings: high-content imaging;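 on AC50: fit in both directions so a hit may be cell loss or gain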
Method in brief: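 HepG2 cells exposed 24 hr to 0.39–200 uM compound in duplicate at 0.5% v/v final DMSO. Cells fixed in 3.7% formaldehyde and Hoechst 33342-stained. Cell number came from nuclear imaging at 20x. Bidirectional fit versus DMSO.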

[5] = APR_HepG2_MicrotubuleCSK_24hr: Apredica 24-hour HepG2 Assay for Microtubule CSK Stabilty (AID 2282909); settings: HepG2 microtubule cytoskeleton imaging, actives raise or lower the signal
Method in brief: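 HepG2 cells were treated 24 hr with compound at 0.39–200 uM in duplicate (0.5% DMSO final), then fixed and permeabilized. Alpha-tubulin immunofluorescence was imaged by high-content microscopy, with bidirectional fitting against DMSO and taxol as positive control.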

[6] = APR_HepG2_MitoticArrest_24hr: Apredica 24-hour HepG2 Assay for Mitotic Arrest (AID 2282910); settings: high-content imaging, actives raise or lower the signal
Method in brief: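 HepG2 cells, 24 h exposure at 0.39-200 uM (10 concentrations, duplicate, 0.5% DMSO). Fixed, stained for phospho-histone H3 with Hoechst; imaged by high-content microscopy, bidirectional fit versus DMSO.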

[7] = APR_HepG2_MitoMass_24hr: Apredica 24-hour HepG2 Assay for Mitochondrial Mass (AID 2282912); settings: high-content imaging, actives raise or lower the signal
Method in brief: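 HepG2 cells exposed 24 hr to 0.39–200 uM compound, 0.5% v/v DMSO, in duplicate. Stained before fixation with 250 nM MitoTracker Red CMXRos for 30 min, then imaged at 20x with Hoechst nuclei. Fitted in both directions against DMSO.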

[8] = APR_HepG2_CellCycleArrest_72hr: Apredica 72-hour HepG2 Assay for Cell Cycle Arrest (AID 2282914); settings: high-content imaging, actives raise or lower the signal
Method in brief: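 HepG2 cells were exposed to compounds at 0.39–200 uM (0.5% v/v DMSO final, duplicates) for 72 hr, fixed in 3.7% formaldehyde, permeabilized and stained with Hoechst 33342. Nuclear DNA content was quantified by high-content imaging; gain or loss of signal was fitted bidirectionally against DMSO.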

[9] = APR_HepG2_CellLoss_72hr: Apredica 72-hour HepG2 Assay for Cell Loss (AID 2282915); settings: high-content imaging
Method in brief: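 HepG2 cells exposed 72 h to compound at 0.39–200 uM (10 concentrations, duplicate) in 0.5% DMSO. Fixed with 3.7% formaldehyde and Hoechst 33342-stained. Imaged at 20x; nuclear count gives cell number, fitted bidirectionally versus DMSO.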

[10] = APR_HepG2_P-H2AX_72hr: Apredica 72-hour HepG2 Assay for H2AX Phosphorylation (AID 2282916); settings: imaging, actives raise or lower the signal;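 further: phospho-histone H2A.x immunostain intensity per cell marking DNA damage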
Method in brief: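 HepG2 cells treated 72 h at 0.39–200 uM, 0.5% DMSO final, duplicates. Formaldehyde-fixed, Triton-permeabilised, immunostained for phospho-H2A.x with Hoechst; fluorescence imaged at 20x, bidirectional fit versus DMSO.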

[11] = APR_HepG2_MitoMembPot_72hr: Apredica 72-hour HepG2 Assay for Mitochondrial Membrane Potential (AID 2282917); settings: imaging, actives raise or lower the signal
Method in brief: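 HepG2 cells dosed 72 hr with compound at 0.39–200 uM in duplicate, 0.5% v/v DMSO final. Mitochondria stained with 250 nM MitoTracker Red CMXRos for 30 min before formaldehyde fixation, imaged by high-content fluorescence; bidirectional fit versus DMSO.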

[12] = APR_HepG2_MitoticArrest_72hr: Apredica 72-hour HepG2 Assay for Mitotic Arrest (AID 2282918); settings: high-content imaging, actives raise or lower the signal
Method in brief: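 HepG2 cells were exposed for 72 hr to compound at 0.39–200 uM (10 concentrations, duplicate) in 0.5% v/v DMSO, fixed in 3.7% formaldehyde, immunostained for phospho-histone H3 with Hoechst 33342 and imaged by high-content fluorescence; bidirectional fits versus DMSO.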

[13] = APR_HepG2_MicrotubuleCSK_72hr: Apredica 72-hour HepG2 Assay for Microtubule CSK Stabilty (AID 2282919); settings: HepG2 microtubule cytoskeleton, high-content imaging, actives raise or lower the signal
Method in brief: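 HepG2 cells were exposed 72 hr to compound at 0.39–200 uM in duplicate (0.5% DMSO final), then fixed and permeabilized. Alpha-tubulin immunofluorescence was imaged by high-content microscopy, with bidirectional fitting against DMSO and taxol as positive control.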

[14] = APR_HepG2_P-H2AX_24hr: Apredica 24-hour HepG2 Assay for H2AX Phosphorylation (AID 2282920); settings: high-content imaging, actives raise or lower the signal
Method in brief: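 HepG2 human liver cells were exposed for 24 hr to compounds at 0.39–200 uM in duplicate, with 0.5% v/v DMSO final. Fixed cells were immunostained for phospho-histone H2A.x plus Hoechst 33342, imaged by HCS fluorescence, and fitted bidirectionally against DMSO.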

[15] = APR_HepG2_StressKinase_72hr: Apredica 72-hour HepG2 Assay for Stress Kinase (AID 2282921); settings: HepG2 stress kinase (phospho-c-Jun) imaging, actives raise or lower the signal
Method in brief: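 HepG2 cells treated 72 hr with 0.39–200 uM compound, 0.5% v/v DMSO, duplicate wells. After formaldehyde fixation and Triton permeabilization, stained with anti-phospho-c-Jun (1:500) and Cy3 secondary, imaged at 20x. Fitted in both directions against DMSO.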

[16] = APR_HepG2_StressKinase_24hr: Apredica 24-hour HepG2 Assay for Stress Kinase (AID 2282922); settings: HepG2 stress kinase (phospho-c-Jun) imaging, actives raise or lower the signal
Method in brief: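 HepG2 cells exposed 24 h to 0.39–200 uM compound in duplicate (0.5% v/v DMSO final). Cells fixed in 3.7% formaldehyde, permeabilized and immunostained for phospho-c-Jun; read by high-content fluorescence imaging, fitted bidirectionally against DMSO.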

[17] = APR_HepG2_MitoMass_72hr: Apredica 72-hour HepG2 Assay for Mitochondrial Mass (AID 2282924); settings: high-content imaging, actives raise or lower the signal;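 further: MitoTracker Red CMXRos stain intensity per cell imaged as mitochondrial mass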
Method in brief: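 HepG2 cells dosed 72 hr at 0.39–200 uM (0.5% DMSO), in duplicate. MitoTracker Red CMXRos 250 nM loaded 30 min before formaldehyde fixation; high-content fluorescence imaging, bidirectional fit versus DMSO.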

Measured: AC50

Nc1ccn([C@@H]2O[C@H](CO)[C@@H](O)[C@@H]2O)c(=O)n1
active: [2] 0.0387 µM | [3] 0.0391 µM | [4] 0.149 µM | [7] 0.0391 µM | [8] 0.0618 µM | [9] 0.0391 µM | [10] 0.202 µM | [12] 0.177 µM | [14] 0.0979 µM
inactive: [1] | [5] | [6] | [11] | [13] | [15] | [16] | [17]

NC(=O)N1c2ccccc2C=Cc2ccccc21
active: [1] 69.5 µM
inactive: [2] | [3] | [4] | [5] | [6] | [7] | [8] | [9] | [10] | [11] | [12] | [13] | [14] | [15] | [16] | [17]

CC[C@H](C)C(=O)O[C@H]1C[C@H](O)C=C2C=C[C@H](C)[C@H](CC[C@@H](O)C[C@@H](O)CC(=O)O)[C@H]21
inactive: [1] | [2] | [3] | [4] | [5] | [6] | [7] | [8] | [9] | [10] | [11] | [12] | [13] | [14] | [15] | [16] | [17]

CNC(C)=O
inactive: [1] | [2] | [3] | [4] | [5] | [6] | [7] | [8] | [9] | [10] | [11] | [12] | [13] | [14] | [15] | [16] | [17]

CC(C)C(=O)Nc1ccc([N+](=O)[O-])c(C(F)(F)F)c1
inactive: [3] | [5] | [11] | [15] | [16]
active: [1] 80.5 µM | [2] 71 µM | [4] 44.4 µM | [6] 62.8 µM | [7] 92.2 µM | [8] 34.9 µM | [9] 58.8 µM | [10] 70.8 µM | [12] 61 µM | [13] 67.8 µM | [14] 91 µM | [17] 74.9 µM

CCCC(CCC)C(=O)O
inactive: [1] | [2] | [3] | [4] | [5] | [6] | [7] | [8] | [9] | [10] | [11] | [12] | [13] | [14] | [15] | [16] | [17]

COCc1nnc(-c2ccc[n+]([O-])c2)n1-c1c(Cl)c(Cl)cc2[nH]c(=O)c(=O)[nH]c12
inactive: [1] | [2] | [3] | [4] | [5] | [6] | [7] | [8] | [9] | [10] | [11] | [12] | [13] | [14] | [15] | [16] | [17]

Cc1nccn1-c1ccc(Sc2cccc(C3(C(N)=O)CCOCC3)c2)cc1
inactive: [2] | [3] | [5] | [6] | [11] | [12] | [13] | [16] | [17]
active: [1] 0.782 µM | [4] 3.13 µM | [7] 19.8 µM | [8] 5.05 µM | [9] 17.4 µM | [10] 40.9 µM | [14] 73.4 µM | [15] 64 µM

COS(C)(=O)=O
inactive: [1] | [2] | [3] | [4] | [5] | [6] | [7] | [8] | [9] | [10] | [11] | [12] | [13] | [14] | [15] | [16] | [17]
